This is part of a sample that, as a whole, favours compounds with a hit. Of some 79,000 tested, about 15% had one in any assay. Activity calls are given as the source filed them. No stated cut-off is given here; in the data, active means growth inhibition above about 70%; inactive means the rest. Where a SMILES comes first, the peptide text is derived from it. [ ]: non-standard residue; d: D form. pGlu = O=C1CC[CH](C(=O)O)N1
How the values were obtained:
[1] = NCI Yeast Anticancer Drug Screen. Data for the rad50 strain (AID 155);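 further: 0% = growth of vehicle-only cultures of the same strain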; settings: S. cerevisiae rad50 strain growth inhibition; at 50.0 µM; hits give high values
Summary of the method: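 Genetically altered yeast (DNA repair pathway); compound treatment; growth inhibition vs vehicle ctrl.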

[2] = NCI Yeast Anticancer Drug Screen. Data for the mec2-1 strain (AID 157); settings: S. cerevisiae mec2-1 strain, at 50.0 µM, hits give high values
Summary of the method: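 Mutant yeast (mec2-1) grown with compound; growth inhibition relative to vehicle control reported.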

[3] = NCI Yeast Anticancer Drug Screen. Data for the sgs1 mgt1 strain (AID 161);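 further: 0% = growth of cultures given vehicle only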; settings: S. cerevisiae sgs1 mgt1 strain, at 50.0 µM, hits give high values
Summary of the method: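 Compounds are added to genetically altered yeast, and growth is compared with cultures given vehicle alone to give percent inhibition.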

[4] = NCI Yeast Anticancer Drug Screen. Data for the cln2 rad14 strain (AID 165);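 further: 0% = growth equal to vehicle treated cultures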; settings: S. cerevisiae cln2 rad14 strain, at 50.0 µM, hits give high values
Summary of the method: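 Readout is yeast growth inhibition versus vehicle-treated controls, using a strain with cln2 and rad14 alterations exposed to compound.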

[5] = NCI Yeast Anticancer Drug Screen. Data for the bub3 strain (AID 167); settings: S. cerevisiae bub3 mutant strain, at 50.0 µM, hits give high values
Summary of the method: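 Yeast carrying a defined mutation is treated with each compound, and growth is compared with that of vehicle-exposed cells to give inhibition.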

[6] = NCI Yeast Anticancer Drug Screen. Data for the mlh1 rad18 strain (AID 175); settings: S. cerevisiae mlh1 rad18 strain growth inhibition; at 50.0 µM; hits give high values
Summary of the method: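 Genetically defined yeast (DNA repair-deficient) exposed to compounds; growth inhibition determined relative to vehicle.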

Measured: growth inhibition

O=c1[nH]c2cc(Cl)ccc2nc1C1=C(O)c2ccccc2C1
inactive: [1] 32% | [2] 12.7% | [3] 23.6% | [4] 3.35% | [5] 6.7% | [6] 30.6%

CN(C)Cc1ccccc1COC(=O)/C=C/c1ccccc1
inactive: [1] 11.3% | [2] 7.5% | [3] 8.8% | [4] 10.1% | [5] 7.4% | [6] 8.95%

CCCCCCCCCCCCCCCCCCCCCCOC(=O)CCC(=O)OCCCCCCCCCCCCCCCCCCCCCC
inactive: [1] 17.2% | [2] -44.3% | [3] 17.4% | [4] -0.95% | [5] -10.8% | [6] 5.75%

Cc1cc[n+](CC(=O)CC(O)(C(F)(F)F)C(F)(F)F)cc1
inactive: [1] -9% | [2] 5.7% | [3] 15.2% | [4] -4.1% | [5] -6.95% | [6] -1.6%

ClC(Cl)(Cl)SSC(=Nc1ccccc1)SSC(Cl)(Cl)Cl
inactive: [2] 21.4% | [3] 51.6% | [4] -0.8% | [5] 64.3% | [6] 69.5%
active: [1] 70.8%

O=C1Nc2ccccc2C12CCNC2Cc1ccccc1 (centres undefined)
inactive: [1] -17.2% | [2] -12.2% | [3] -11.8% | [4] 19.8% | [5] -8.55% | [6] -21.4%

Cc1ccc(S(=O)(=O)N/N=C2/CCCOC2)cc1
inactive: [1] 16.1% | [2] 4.15% | [3] 59.6% | [4] 32.5% | [5] 24.2% | [6] 38%

Clc1ccc(Cl)c(N=Nc2cc3c4c(c2)CCN4CCC3)c1
inactive: [1] -34% | [2] -35.1% | [3] -15.2% | [4] -16.3% | [5] -10.8% | [6] -18.8%

CCOc1ccc(NC(=O)c2ccccc2O)cc1
inactive: [1] 26.9% | [2] 14% | [3] 17.7% | [4] -9.05% | [5] 17.3% | [6] 43.3%

CCC1=CC(C(O)CC(C)C)C(C)(Cc2ccc(CC)cn2)NC1c1ccccc1 (centres undefined)
inactive: [1] 24.9% | [2] 14.8% | [3] 40.2% | [4] 11.9% | [5] 54.1% | [6] 50.3%

NC(=O)c1ncc[nH]c1=O
inactive: [1] -0.65% | [2] 5.35% | [3] -12.6% | [4] 1.7% | [5] 4.2% | [6] -9.15%

N#CCC(c1ccccc1)(c1ccccc1)c1ccccc1
inactive: [1] 46.4% | [2] 34.8% | [3] 45.9% | [4] 37.1% | [5] 52.4% | [6] 39.6%

ON=C1CCCCC1
inactive: [1] 37.9% | [2] 7.45% | [3] -1.45% | [4] -27.9% | [5] -3.15% | [6] 25.1%

Cc1cn2cc(-c3cccs3)nc2s1
inactive: [1] 15.2% | [2] -1% | [3] 19.4% | [4] 18.6% | [5] -7.8% | [6] 15.1%

C#CC(OC(C)=O)C1OC(n2cnc3c(Cl)nc(Cl)nc32)C(OC(C)=O)C1OC(C)=O (centres undefined)
inactive: [1] 37.5% | [2] 2.45% | [3] 21.2% | [4] 17.9% | [5] 10.8% | [6] 24.4%

COc1ccc(C23CCCC(=O)C2C2C(=O)CCCC23c2ccc(OC)cc2)cc1 (centres undefined)
inactive: [1] 47.4% | [2] -0.85% | [3] 4.4% | [4] 10.6% | [5] 5.25% | [6] 13.1%

Cc1c(F)c(F)c(-c2c(F)c(F)c(C)c(F)c2F)c(F)c1F
inactive: [1] 5% | [2] -35.2% | [3] -17.3% | [4] 8.3% | [5] -16.2% | [6] 0.1%

CC1=NN(C(=O)CC(=O)Nc2ccccc2Cl)C(=O)C1N=Nc1ccc(C(=O)O)cc1 (centres undefined)
inactive: [1] -3.35% | [2] -6.85% | [3] 6.75% | [4] -9.75% | [5] -5.6% | [6] 17.8%

CCCCOC(=O)C(C)C(=O)CCC(C)CC (centres undefined)
inactive: [1] 4.55% | [2] 2.6% | [3] -1.1% | [4] -7.05% | [5] 8.2% | [6] 3.85%

Cc1ccc(/C=N/NC(=O)Cc2cccc3ccccc23)cc1
inactive: [1] -1.75% | [2] 13.4% | [3] 32.9% | [4] -10.9% | [5] 17.1% | [6] 21.1%

O=C(Nc1ccccc1Cl)NC1CCCCC1
inactive: [1] 5.1% | [2] -0.55% | [3] 5.35% | [4] 18.7% | [5] 17.1% | [6] 5.8%

CCCCN(CCCC)CC(O)c1cccc2c1cc(Cl)c1ccccc12 (centres undefined)
active: [1] 99.2% | [2] 99.6% | [3] 99.5% | [4] 98.5% | [5] 98.5% | [6] 99.3%

CN1CCCCC1=O
inactive: [1] -0.15% | [2] -2.6% | [3] 6.15% | [4] 8.65% | [5] 8.65% | [6] 9.8%

CC(=O)Nc1nc2c(s1)CCc1ccccc1-2
inactive: [1] 49.4% | [2] 13.8% | [3] 12.8% | [4] 5.6% | [5] 10.1% | [6] 15.2%

COc1ccccc1/C=C(\C#N)C(=O)O
inactive: [1] 15.9% | [2] -31.3% | [3] -0.75% | [4] 8.6% | [5] -6.65% | [6] -17.9%

CC(=O)Oc1cc(C=O)ccc1O
inactive: [1] 0.75% | [2] 6.7% | [3] -3.3% | [4] 1.65% | [5] -7.25% | [6] -7.6%

COc1cccc(C2NC(=O)c3c(n[nH]c3N)S2)c1O (centres undefined)
inactive: [1] -14.8% | [2] -43.4% | [3] -10.5% | [4] -6.55% | [5] 5.85% | [6] -40.1%

CC(NC(=O)C(Cc1cnc[nH]1)NC(=O)C1CCC(=O)N1)C(N)=O (stereo not drawn) ([pGlu]-His-Ala-NH2; configuration not given here)
inactive: [1] -15.4% | [2] -75% | [3] -17.3% | [4] -21.8% | [5] -12.7% | [6] -25.9%

Cc1cc(NS(=O)(=O)c2ccc(NC(=O)c3cccn4c(=O)c5ccccc5nc34)cc2)no1
inactive: [1] -24.6% | [2] 3.7% | [3] -44% | [4] 0.8% | [5] -14.7% | [6] -8.8%

CCC(=O)Oc1ccc[nH]c1=O
inactive: [1] 1.8% | [2] 21.2% | [3] 4.95% | [4] 24.6% | [5] 9.95% | [6] 14.2%

CC(=O)OC1C(=C(Br)Br)C(COC(=O)c2ccccc2)OC1n1cnc2c(NC(=O)c3ccccc3)ncnc21 (centres undefined)
inactive: [1] 8.3% | [2] 8.8% | [3] 10.4% | [4] 0.1% | [5] 16.9% | [6] 25.9%

CC(=O)OCC1OC(n2c(C)c(N=Nc3ccc(Cl)cc3)c(C)c(C#N)c2=S)C(OC(C)=O)C(OC(C)=O)C1OC(C)=O (centres undefined)
inactive: [1] 4.65% | [2] -0.75% | [3] 25.1% | [4] 11.9% | [5] 7.55% | [6] 18.8%

C=CCNC(=S)/N=C/c1c(O)c2ccccc2oc1=O
inactive: [1] -33.5% | [2] -29.6% | [3] -43% | [4] -33.6% | [5] -53% | [6] -46.9%

Cc1c2c(n3c(nc4ccccc43)c1C#N)N(c1ccc(Cl)cc1)CC2
inactive: [1] 1.1% | [2] -1.3% | [3] -10.8% | [4] 7.35% | [5] -6.4% | [6] -15.3%

CCCCCCCCCCCCc1ccc(CS)cc1
inactive: [1] 40.9% | [2] 36.3% | [3] 54% | [4] -1.7% | [5] 51.3% | [6] 32.6%

Cn1c(N)cc(=O)nc1N
inactive: [1] -7.55% | [2] 2.05% | [3] 6.2% | [4] 10.7% | [5] -1% | [6] 8.2%

CN(C(=O)c1ccc(Cl)c(Cl)c1)C(c1ccco1)P(=O)(c1ccccc1)c1ccccc1 (centres undefined)
inactive: [1] 54% | [2] 46.2% | [4] 17.2% | [5] 50.4% | [6] 45.9%
active: [3] 78.4%

CN1CCN(C(=O)Nc2ccc(N=Nc3ccccc3)cc2)CC1
inactive: [1] -9.3% | [2] -17.2% | [3] 6.1% | [4] -29.5% | [5] 16.8% | [6] -6.25%

O=c1c2ccccc2on1CN1CCN(Cn2oc3ccccc3c2=O)CC1
inactive: [1] 3.6% | [2] -11.1% | [3] -8% | [4] -12.9% | [5] -12.1% | [6] 5.05%

O=C(NNC(=O)C(F)(F)F)C(F)(F)F
inactive: [1] 0.55% | [2] -3.4% | [3] -5.1% | [4] -10% | [5] -12.8% | [6] -2%

O=S(=O)(Cc1cccs1)c1ncc(Br)cn1
inactive: [1] 9.25% | [2] 10.1% | [3] 7.9% | [4] 7.5% | [5] 11.8% | [6] 7.8%

COc1ccc(CSc2n[nH]c(=O)[nH]c2=S)cc1
inactive: [1] 14.8% | [2] -4.45% | [3] -10.4% | [4] -12.1% | [5] 4.7% | [6] 38.4%

COc1ccc2nc3cc(Cl)ccc3c(C=O)c2c1
inactive: [1] -0.15% | [2] 7.65% | [3] 5.75% | [4] -35.8% | [5] -4.3% | [6] -2.25%

N#CCC(=O)N/N=C(\C#N)c1ccccc1
inactive: [1] 8.65% | [2] 1.95% | [3] 0.55% | [4] -51.9% | [5] -18.1% | [6] 0.75%

Source: PubChem BioAssay (NCI)
